Measured values as given in PubChem BioAssay.

experiment: compound effects on lung adenocarcinoma cell viability – A549, calcein-AM fluorescence, 48 h, basal, profiling panel (AID 1162); conditions: higher = more signal
Also: test concentration not given here.

SMILES | z-score
C#CCN1[C@@H](Cc2ccccc2)C(=O)O[C@H](Cc2ccccc2)[C@@H]1/C=C/C1CC1 | -0.589
O=C1C=C(c2ccccc2)C(=O)C2=C1CC([C@H]1Oc3ccccc3S(=O)(=O)N3CCC[C@@H]13)=CC2 | -0.653
COC(=O)[C@@]1(Cc2ccccc2)[C@H]2c3cc(C(=O)N4CCCC4)n(Cc4ccc(OC)c(OC)c4)c3C[C@H]2CN1C(=O)c1ccccc1 | 0.126
O=C1c2ccccc2[C@@]2(Cc3ccccc3N(Cc3ccccc3)C2=O)[C@H](c2ccc(CO)cc2)N1Cc1ccccc1Cl | -0.334
C=C(CCCC)C(=O)CC[C@@H](OC(=O)c1ccccc1-c1ccccc1C(=O)O)c1ccccc1OCCO | 1.54
COC(=O)C1(Cc2ccccc2)C=C2C(=C(C)C(=O)C2C)CN1 (centres undefined) | -0.865
CC[C@@H]1C=C(C(=O)O)[C@H](c2ccc(OC)cc2)N1S(=O)(=O)c1ccc(C)cc1 | -0.0984
COc1ccc([Si](C)(C)[C@@H]2[C@@H](CC(=O)N(CCO)Cc3ccccc3)O[C@]3(C(=O)N(Cc4ccc(I)cc4)c4ccccc43)[C@H]2C)cc1 | -1.14
COc1ccc([Si](C)(C)[C@@H]2[C@@H](CC(=O)N3CCC[C@H]3CO)O[C@]3(C(=O)N(Cc4cccc(N5CCCCC5=O)c4)c4ccccc43)[C@H]2C)cc1 | -0.158
CCOC(=O)C[C@H]1[C@H](OC(=O)Cc2ccc3c(c2)OCO3)[C@@H](NC(=O)c2ccc3ccccc3n2)c2cc(OCCCO)ccc2N1C(=O)Cc1ccc(OC)cc1 | 0.703
O=C1[C@H]2C=C(I)[C@H](C[C@@H]2OCCCCCCO)[C@@]12CO2 | 0.249
C=C(CCCC)/C(=C/C[C@H](OC(C)=O)c1cccc(OCCO)c1)c1cnc2ccccc2c1 | 0.955
O=C(NC1CC1)[C@@H]1c2ccccc2C(=O)N(CC23CC4CC(CC(C4)C2)C3)[C@H]1c1ccc(CO)cc1 | 0.554
C=CC[C@@]12N=C(c3ccc(OCCCO)cc3)O[C@@H]1c1ccccc1N(CCC)C2=O | -0.604
C=CCOC(=O)[C@@H]1[C@H]2C(=O)O[C@H](c3ccccc3)[C@H](c3ccccc3)N2[C@H](c2ccc(OCCOC(=O)[C@H]3C[C@H]4C(=O)NCC(=O)N4[C@H]3c3cccc(OCCO)c3)cc2)[C@@]12C(=O)Nc1ccc(I)cc12 | -0.175
COC(=O)C(CC#Cc1ccc2c(c1)[C@]1(C(=O)N2)[C@H](C(=O)N2CCc3cc(OC)c(OC)cc3C2)[C@H]2C(=O)O[C@H](c3ccccc3)[C@H](c3ccccc3)N2[C@@H]1c1ccccc1OCCO)C(=O)OC | -0.179
C=CCOC(=O)[C@@H]1[C@H]2C(=O)O[C@H](c3ccccc3)[C@H](c3ccccc3)N2[C@H](c2ccc(OCCOC(=O)[C@H]3C[C@H]4C(=O)N[C@@H](CCCCN(C)C)C(=O)N4[C@H]3c3ccc(O)cc3)cc2)[C@@]12C(=O)Nc1ccc(I)cc12 | -0.191
COc1ccc([Si](C)(C)[C@@H]2[C@@H](CC(=O)N3CCC[C@H]3CO)O[C@]3(C(=O)N(Cc4ccc(N5CCOC5=O)cc4)c4ccccc43)[C@H]2C)cc1 | -0.526
CC1CC/C=C\[C@H]2OC34C=CCN(c5ccc6ccccc6c5)C(=O)[C@H]3N(C(C)CO)C(=O)[C@@H]4C2C(=O)O1 (some centres undefined) | -0.326
CCCCCCc1nc(-c2ccc(-c3ccc(Cl)c(Cl)c3)o2)cc2c1[Si](C(C)C)(C(C)C)OC2 | -0.567
CCOC(=O)C1=CC[C@@H](c2ccccc2)N(S(=O)(=O)c2ccc(C)cc2)[C@H]1c1ccccc1I | -0.855
COC(=O)[C@]1(Cc2ccccc2)N=C(c2ccc(OCCCO)cc2)O[C@@H]1c1ccccc1CN=[N+]=[N-] | -3.63
CC(C)=CCCC=C(C)C(O)C1C=CC2C(=O)N(c3ccccc3)C(=O)C2N1Nc1ccc(C#N)cc1 (centres undefined) | 1.46
CCOC(=O)C[C@H]1[C@H](OC(=O)c2ccccc2-c2ccccc2)[C@@H](NC(=O)C2CCCCC2)c2cc(OCCCO)ccc2N1C(=O)c1ccc2ccccc2n1 | 0.448

experiment: compound effects on differentiated 3T3-L1 adipocyte viability – cell-based, 3T3-L1 adipocytes, calcein-AM fluorescence, 48 h, basal, profiling panel (AID 1163); conditions: 3T3-L1 adipocytes viability, higher = more signal

SMILES | z-score
O=C1N(Cc2ccccc2)c2ccccc2C[C@@]12COC(c1ccc(OCCCO)cc1)=N2 | 0.629
COc1ccc([Si](C)(C)[C@H]2[C@H](CC(=O)N3Cc4ccccc4C[C@H]3CO)O[C@@]3(C(=O)N(c4ccccc4)c4ccccc43)[C@@H]2C)cc1 | 0.898
C=C(COC)/C(=C/C[C@@H](OC(C)=O)c1ccccc1OCCO)c1cnc2ccccc2c1 | 1.5
O=C(NCc1ccccc1)[C@@H]1c2ccccc2C(=O)N(Cc2cc(C(F)(F)F)cc(C(F)(F)F)c2)[C@H]1c1ccc(CO)cc1 | 1.79
COCCOC(=O)N1C(=O)[C@@]2(c3cc(C#CCNC(N)=O)ccc31)[C@H](C(=O)Nc1nc3ccccc3s1)[C@H]1C(=O)O[C@H](c3ccccc3)[C@H](c3ccccc3)N1[C@@H]2c1ccccc1OCCO | 0.706
CC=CC(O)C1C=CC2C(=O)NC(=O)C2N1Nc1ccc(Cl)cc1Cl (centres undefined) | -0.883
CCCCN1CC=CC23O[C@@H]4/C=C\CCCOC(=O)C4[C@H]2C(=O)N(C(CO)C(C)C)[C@@H]3C1=O (some centres undefined) | 0.265
COc1ccc([Si](C)(C)[C@H]2[C@H](CC(=O)N3Cc4ccccc4C[C@H]3CO)O[C@@]3(C(=O)N(C)c4c(Br)cc(C)cc43)[C@@H]2C)cc1 | 0.231
CC(C)(C)N1CC=CC23O[C@@H]4/C=C\CCCOC(=O)C4[C@H]2C(=O)N(CCCCCO)[C@@H]3C1=O (some centres undefined) | 1.03
C=C(CCCC)/C(=C/C[C@H](OC(=O)c1ccncc1)c1ccccc1OCCO)c1cc(C(=O)OC)ccc1OC | 0.503
COc1ccc(C(=O)Nc2ccc(CN3C(=O)[C@@]4(O[C@@H](CCn5cc(CCO)nn5)[C@H]([Si](C)(C)c5ccc(OC)cc5)[C@H]4C)c4ccccc43)cc2)cc1 | -0.319
C#CCN1[C@@H](Cc2ccccc2)C(=O)O[C@H](Cc2ccccc2)[C@@H]1/C=C/C1CC1 | -0.488
O=C1C=C(c2ccccc2)C(=O)C2=C1CC([C@H]1Oc3ccccc3S(=O)(=O)N3CCC[C@@H]13)=CC2 | -0.17
COC(=O)[C@@]1(Cc2ccccc2)[C@H]2c3cc(C(=O)N4CCCC4)n(Cc4ccc(OC)c(OC)c4)c3C[C@H]2CN1C(=O)c1ccccc1 | 0.106
O=C1c2ccccc2[C@@]2(Cc3ccccc3N(Cc3ccccc3)C2=O)[C@H](c2ccc(CO)cc2)N1Cc1ccccc1Cl | 0.331
C=C(CCCC)C(=O)CC[C@@H](OC(=O)c1ccccc1-c1ccccc1C(=O)O)c1ccccc1OCCO | 2.03
COC(=O)C1(Cc2ccccc2)C=C2C(=C(C)C(=O)C2C)CN1 (centres undefined) | 0.45
CC[C@@H]1C=C(C(=O)O)[C@H](c2ccc(OC)cc2)N1S(=O)(=O)c1ccc(C)cc1 | -0.32

SMILES | z-score
COc1ccc([Si](C)(C)[C@@H]2[C@@H](CC(=O)N(CCO)Cc3ccccc3)O[C@]3(C(=O)N(Cc4ccc(I)cc4)c4ccccc43)[C@H]2C)cc1 | 0.909
COc1ccc([Si](C)(C)[C@@H]2[C@@H](CC(=O)N3CCC[C@H]3CO)O[C@]3(C(=O)N(Cc4cccc(N5CCCCC5=O)c4)c4ccccc43)[C@H]2C)cc1 | 0.403
CCOC(=O)C[C@H]1[C@H](OC(=O)Cc2ccc3c(c2)OCO3)[C@@H](NC(=O)c2ccc3ccccc3n2)c2cc(OCCCO)ccc2N1C(=O)Cc1ccc(OC)cc1 | 0.867
O=C1[C@H]2C=C(I)[C@H](C[C@@H]2OCCCCCCO)[C@@]12CO2 | -0.0741
C=C(CCCC)/C(=C/C[C@H](OC(C)=O)c1cccc(OCCO)c1)c1cnc2ccccc2c1 | 1.16
O=C(NC1CC1)[C@@H]1c2ccccc2C(=O)N(CC23CC4CC(CC(C4)C2)C3)[C@H]1c1ccc(CO)cc1 | 0.875
C=CC[C@@]12N=C(c3ccc(OCCCO)cc3)O[C@@H]1c1ccccc1N(CCC)C2=O | 0.96
C=CCOC(=O)[C@@H]1[C@H]2C(=O)O[C@H](c3ccccc3)[C@H](c3ccccc3)N2[C@H](c2ccc(OCCOC(=O)[C@H]3C[C@H]4C(=O)NCC(=O)N4[C@H]3c3cccc(OCCO)c3)cc2)[C@@]12C(=O)Nc1ccc(I)cc12 | -0.407
COC(=O)C(CC#Cc1ccc2c(c1)[C@]1(C(=O)N2)[C@H](C(=O)N2CCc3cc(OC)c(OC)cc3C2)[C@H]2C(=O)O[C@H](c3ccccc3)[C@H](c3ccccc3)N2[C@@H]1c1ccccc1OCCO)C(=O)OC | -0.665
C=CCOC(=O)[C@@H]1[C@H]2C(=O)O[C@H](c3ccccc3)[C@H](c3ccccc3)N2[C@H](c2ccc(OCCOC(=O)[C@H]3C[C@H]4C(=O)N[C@@H](CCCCN(C)C)C(=O)N4[C@H]3c3ccc(O)cc3)cc2)[C@@]12C(=O)Nc1ccc(I)cc12 | -0.357
COc1ccc([Si](C)(C)[C@@H]2[C@@H](CC(=O)N3CCC[C@H]3CO)O[C@]3(C(=O)N(Cc4ccc(N5CCOC5=O)cc4)c4ccccc43)[C@H]2C)cc1 | 1.05
CC1CC/C=C\[C@H]2OC34C=CCN(c5ccc6ccccc6c5)C(=O)[C@H]3N(C(C)CO)C(=O)[C@@H]4C2C(=O)O1 (some centres undefined) | -4.43
CCCCCCc1nc(-c2ccc(-c3ccc(Cl)c(Cl)c3)o2)cc2c1[Si](C(C)C)(C(C)C)OC2 | 1.84
CCOC(=O)C1=CC[C@@H](c2ccccc2)N(S(=O)(=O)c2ccc(C)cc2)[C@H]1c1ccccc1I | -1.01
COC(=O)[C@]1(Cc2ccccc2)N=C(c2ccc(OCCCO)cc2)O[C@@H]1c1ccccc1CN=[N+]=[N-] | 0.748
CC(C)=CCCC=C(C)C(O)C1C=CC2C(=O)N(c3ccccc3)C(=O)C2N1Nc1ccc(C#N)cc1 (centres undefined) | 0.464
CCOC(=O)C[C@H]1[C@H](OC(=O)c2ccccc2-c2ccccc2)[C@@H](NC(=O)C2CCCCC2)c2cc(OCCCO)ccc2N1C(=O)c1ccc2ccccc2n1 | -0.87
